From PubChem BioAssay
Some of the results follow. Unmarked numbers belong to inactive results. The source made the active and inactive calls.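 How the source made its calls: active means mean inhibition of at least 40% at 20 µM; inactive means the rest.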

Test: apoptosome-driven caspase-3 activation blockers – biochemical, fluorescence, DEVD-Rh110, 20 µM, confirmation (AID 504614);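 further: plate controls were DMSO wells for no effect and DEVD-CHO caspase inhibitor control wells for full effect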
Conditions: reconstituted apoptosome, caspase-3 DEVD-Rh110 fluorescence; at 20 µM; active compounds read high

Compound	inhibition
CCCCNC(=O)C(C)N(CCN(C)C)C(=O)CCCCCN1C(=O)NC(c2ccc(Cl)cc2)C(C(=O)OCc2ccccc2)=C1C (stereo unspecified)	22.9%
O=C(CN1CCN(S(=O)(=O)c2ccc3ccccc3c2)CC1)NC(=O)NC1CCCCC1	26.3%
CCCCCCc1cc2cc(-c3nnc(-c4ccccc4)o3)c(=O)oc2cc1O	76% (active)
O=C1Nc2ccc([N+](=O)[O-])cc2C1=Nc1cccc(CO)c1	39.8%
Cc1ccc2nc(N3CCN(C(=O)c4ccco4)CC3)sc2c1	15.7%
CCC(=O)Nc1c(S(=O)(=O)c2ccccc2)c2nc3ccccc3nc2n1Cc1ccccc1	16.3%
COCC(C)OC(=O)c1c(N)n(CCCN2CCOCC2)c2nc3ccccc3nc12 (stereo unspecified)	12.4%
CCOC(=O)N1CCC(c2cc(=O)n(-c3ccccc3)[nH]2)CC1	32.4%
O=C1NNC(c2ccccc2)=N/C1=C\c1ccc(Cl)cc1	43.9% (active)
c1ccc(C[C@H]2CNCCN2CCC23CC4CC(CC(C4)C2)C3)cc1	1.61%
C#CCOCCOCCOCCNc1nc(N2CCN(C(=O)C([C@@H](C)O)n3cc([C@@H](N)CCCCN)nn3)CC2)nc(N2CCN(C(=O)[C@H](CCCCN)n3cc(CN)nn3)CC2)n1 (stereo partly specified)	1.31%
CCOc1c(Br)cc(/C=C2\C(=O)N(CCC#N)N=C2C)cc1OC	13.1%
COc1ccccc1C1C(C#N)=C(N)Oc2c1c(-c1ccccc1)nn2-c1ccccc1 (stereo unspecified)	19.9%
CCCCCCCCCCOC(=O)Cn1c(COc2cccc(OC)c2)[n+](C)c2ccccc21	74.8% (active)
CCN(CC(=O)NCc1cccs1)C(=O)c1cccc(S(=O)(=O)Nc2ccccc2OC)c1	36.9%
COc1ccc(NC(=O)CN(Cc2ccccc2)S(C)(=O)=O)cc1OC	3.82%
Cc1[nH]n(-c2ccccc2)c(=O)c1/C=N/NC(=O)c1ccoc1C	62% (active)
c1ccc2c(CCN3CCNC[C@H]3Cc3cccc4ccccc34)cccc2c1	24.8%

Compound	inhibition
O=C(CCCN1CCc2[nH]c3ccc(F)cc3c2C1)c1ccc(F)cc1	65.3% (active)
O=C(CCNS(=O)(=O)c1ccccc1)NCCSc1ccc(Br)cc1	40% (active)
COc1ccc(C(CNC(=O)c2ccc(S(=O)(=O)Nc3ccccc3F)cc2)N(C)C)cc1 (stereo unspecified)	43.8% (active)
NC[C@H](Cc1ccccc1)NCCc1cc(C(F)(F)F)cc(C(F)(F)F)c1	17.2%
C#CCOCCOCCOCCNc1nc(N2CCN(C(=O)CCCCCCCCCCNC(=O)[C@H](CCCCN)n3cc(C)nn3)CC2)nc(N2CCN(C(=O)CCCCCCCCCCNC(=O)[C@H](CO)n3cc(CCCSC)nn3)CC2)n1	4.3%
C#CCOCCOCCOCCNc1nc(N2CCN(C(=O)CCCCCCCCCCNC(=O)Cn3cc(CCCCCN)nn3)CC2)nc(N2CCN(C(=O)CCCCCCCCCCNC(=O)[C@H](CO)n3cc(CCCSC)nn3)CC2)n1	60.8% (active)
CCN(CC)CCOc1ccc2c(c1)C(=NNC(=O)c1ccccn1)c1cc(OCCN(CC)CC)ccc1-2	56.1% (active)
Cc1cc(C)n(-c2nc(SCC(=O)N3CCCC3)c3c4c(sc3n2)CCCC4)n1	26.4%
O=C(N/N=C\c1cccnc1)c1cc(-c2ccccc2)nc2c(Cl)cccc12	11.8%
CCOC(=O)C1CCN(C(=O)c2cccc(S(=O)(=O)N(CC)c3ccccc3)c2)CC1	27.8%
Cc1ccc2c(c1)C1CN(C)CCC1N2S(=O)(=O)c1ccc(Oc2ccc([N+](=O)[O-])cc2)cc1 (stereo unspecified)	20.2%
COc1ccc(-c2nc3cc(C)ccn3c2NC2CCCCC2)cc1SC1CCCCC1	15.6%
Cc1c(-c2nn(C)c(=O)c3ccccc23)oc2ccc(F)cc2c1=O	77.4% (active)
CC(=O)Nc1ccc(Nc2cc(C)nc(Nc3ccc(NC(C)=O)cc3)n2)cc1	10.4%
CN(C)S(=O)(=O)c1ccc2oc(SCC(=O)Nc3ccccc3F)nc2c1	77.8% (active)
O=c1cc(N2CCCCC2)c(-c2ccccc2)nn1Cc1cccc(F)c1	18.3%
Cc1cc(N2CCCC2)ccc1NC(=O)COc1ccc(Cl)cc1	28.9%
CCc1ccc(CNC(=O)C2CCN(c3nnc(C)c4c(C)n(-c5ccc(C)cc5)nc34)CC2)cc1	13.2%
